Compound activity: PubChem, several laboratories
A selection: hits, their analogues and other compounds. The true share with any hit is near 3.1%.
BioA inh – inhibitors of Mycobacterium tuberculosis BioA enzyme | purified M. tuberculosis BioA enzyme, plate reader | inhibition, % at 9.99 µM | 360,000 tested, 0.096% active | AID 602481; in the data active = inhibition above about 40%
GDH-TPI inh – inhibits GDH-TPI coupling enzymes, artifact for Mtb FBA screen; 360,000 tested, 1.2% active; GDH-TPI coupled enzyme counterscreen, NADH absorbance; AID 588335; inhibition, % at 4.8 µM; in the data active = inhibition above about 30%
FadD28 binding – M. tuberculosis FadD28 bisubstrate binding inhibition; 360,000 tested, 0.22% active; inhibition, % at 12.5 µM; AID 588549; FadD28 bisubstrate probe binding, fluorescence polarization; in the data active = inhibition above about 8.5%, passing the limit was not always enough
Mtb FBA inh – inhibits M. tuberculosis FBA enzyme | 360,000 tested, 2.3% active | inhibition, % at 1 µM | purified M. tuberculosis FBA, fluorescence read-out; in the data active = inhibition above about 27%
Target sequence (P9WQA3 whole entry, looked up): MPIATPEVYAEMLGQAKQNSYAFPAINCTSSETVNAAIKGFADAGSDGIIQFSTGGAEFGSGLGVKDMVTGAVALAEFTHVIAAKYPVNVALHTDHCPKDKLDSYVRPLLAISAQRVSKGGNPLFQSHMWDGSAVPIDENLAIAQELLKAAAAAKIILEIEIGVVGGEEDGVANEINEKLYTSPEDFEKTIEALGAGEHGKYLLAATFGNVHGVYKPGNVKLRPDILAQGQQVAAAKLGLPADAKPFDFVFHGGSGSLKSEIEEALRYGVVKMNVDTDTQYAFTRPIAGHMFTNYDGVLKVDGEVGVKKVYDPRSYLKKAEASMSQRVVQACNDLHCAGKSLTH
SARS 3CLpro inh – SARS-CoV 3CLpro protease inhibition. 290,000 tested, 0.14% active. recombinant SARS-CoV 3CLpro, quenched FRET peptide cleavage. inhibition, % at 6 µM; in the data active = inhibition above about 12%
A number is an active result.

What do the screens show for `C[C@H](CO)N1C[C@H](C)[C@H](CN(C)C(=O)Nc2ccccc2)Oc2c(cccc2N(C)C)C1=O`?
BioA inh: inactive

How did CNC(=O)C[C@@H]1CC[C@H]2[C@@H](COc3ccc(NC(=O)c4ccc(F)cc4)cc3C(=O)N2C)O1 do in these assays?
BioA inh: inactive

How did Cn1c(=O)[nH]c(=O)c2[nH]c(CO)nc21 do in these assays?
BioA inh: inactive; GDH-TPI inh: inactive; FadD28 binding: inactive; Mtb FBA inh: inactive

Results for Cc1cc2cc3c(C)cc(=O)oc3c(C)c2o1 ?
BioA inh: inactive; GDH-TPI inh: inactive; FadD28 binding: inactive; Mtb FBA inh: inactive; SARS 3CLpro inh: inactive

How did COCCCNC(=O)COc1cc2c(c3oc(=O)c(C)c(C)c13)CCC(C)(C)O2 do in these assays?
BioA inh: inactive; GDH-TPI inh: inactive; FadD28 binding: inactive; Mtb FBA inh: active; SARS 3CLpro inh: inactive

How did COc1ccc(NC(=O)N[C@@H]2C=C[C@H](CC(=O)NC3CCCCC3)O[C@H]2CO)cc1 do in these assays?
BioA inh: inactive

How did CC(C)COc1ccc(CSCCNC(=S)Nc2ccccc2)cc1 do in these assays?
BioA inh: inactive; GDH-TPI inh: inactive; FadD28 binding: inactive; Mtb FBA inh: 74.0; SARS 3CLpro inh: inactive

How did C[C@@H]1CCCCO[C@H](CN(C)C(=O)Nc2ccccc2)[C@@H](C)CN([C@H](C)CO)C(=O)c2cc(NC(=O)c3ccncc3)ccc2O1 do in these assays?
BioA inh: inactive

Results for COc1ccc(-c2nnn(CC(=O)c3c[nH]c4ccccc34)n2)cc1OC ?
BioA inh: inactive; GDH-TPI inh: inactive; FadD28 binding: 15; Mtb FBA inh: inactive; SARS 3CLpro inh: inactive

Results for COc1cc2c3c(cccc3c1)C(=O)N(CCN1CCCC1)C2=O ?
BioA inh: inactive; GDH-TPI inh: inactive; FadD28 binding: inactive; Mtb FBA inh: 146.6

How did COc1ccccc1/C=C/C=N/NC(=O)c1ccco1 do in these assays?
BioA inh: inactive; GDH-TPI inh: 37; FadD28 binding: inactive; Mtb FBA inh: inactive; SARS 3CLpro inh: inactive

How did C[C@H](CO)N1C[C@H](C)[C@@H](CN(C)C)Oc2cc(-c3ccc(F)cc3)ccc2S1(=O)=O do in these assays?
BioA inh: inactive

Results for O=C(Nc1cccc(-c2cn3cccnc3n2)c1)c1ccco1 ?
BioA inh: inactive; GDH-TPI inh: inactive; FadD28 binding: inactive; Mtb FBA inh: active; SARS 3CLpro inh: inactive

What do the screens show for `O=C(NCC[C@H]1CC[C@H](NC(=O)c2cnccn2)[C@H](CO)O1)Nc1ccc(Cl)cc1`?
BioA inh: inactive

Results for C[C@@H]1CN([C@@H](C)CO)C(=O)c2cccc(NC(=O)C3CCCCC3)c2O[C@@H]1CN(C)C(=O)Nc1ccc2c(c1)OCO2 ?
BioA inh: inactive

What do the screens show for `COc1ccc2cc3cc(C(=O)NCC4CCCO4)oc3nc2c1` (stereo not given)?
BioA inh: inactive; GDH-TPI inh: inactive; FadD28 binding: inactive; Mtb FBA inh: active; SARS 3CLpro inh: inactive

How did CO[C@H]1CN(C)C(=O)c2cc(NS(=O)(=O)c3ccccc3Cl)ccc2OC[C@H](C)NC[C@H]1C do in these assays?
BioA inh: inactive

What do the screens show for `O=C(Cc1ccccc1)c1ccc(N2CCOCC2)cc1`?
GDH-TPI inh: 37.1; FadD28 binding: inactive; Mtb FBA inh: inactive

What do the screens show for `C[C@H](CO)N1C[C@H](C)[C@@H](CN(C)Cc2ccc(-c3ccccc3)cc2)Oc2c(NC(=O)C3CC3)cccc2C1=O`?
BioA inh: inactive

What do the screens show for `CCc1nnc(NS(=O)(=O)c2ccc(NC(=O)/C=C/c3ccc(OC)cc3OC)cc2)s1`?
BioA inh: inactive; GDH-TPI inh: 39.7; FadD28 binding: inactive; Mtb FBA inh: inactive; SARS 3CLpro inh: inactive

How did Cc1ccc(S(=O)(=O)c2cc3ccc(O)cc3oc2=O)cc1C do in these assays?
BioA inh: inactive; GDH-TPI inh: inactive; FadD28 binding: inactive; Mtb FBA inh: active; SARS 3CLpro inh: inactive

Results for Cc1[nH]c2ccccc2c1/C=N\NC(=O)c1ccco1 ?
BioA inh: inactive; GDH-TPI inh: 57; FadD28 binding: inactive; Mtb FBA inh: inactive; SARS 3CLpro inh: inactive

What do the screens show for `COc1cc(/C=N/NC(=O)c2cc(-c3ccco3)nc3ccccc23)cc(OC)c1O`?
GDH-TPI inh: 47; FadD28 binding: inactive; Mtb FBA inh: inactive; SARS 3CLpro inh: inactive

What do the screens show for `COc1ccc(S(=O)(=O)N(C)C[C@H]2Oc3c(NS(=O)(=O)c4cccs4)cccc3C(=O)N([C@@H](C)CO)C[C@H]2C)cc1`?
BioA inh: inactive

Results for O=C(Nc1cccc(-c2cn3cccnc3n2)c1)c1ccc2c(c1)OCO2 ?
BioA inh: inactive; GDH-TPI inh: inactive; FadD28 binding: inactive; Mtb FBA inh: 133.8; SARS 3CLpro inh: inactive

Results for COc1ccc(/C=C(\C#N)c2nc3ccc(C)cc3[nH]2)cc1Oc1ccc(C(F)(F)F)cc1[N+](=O)[O-] ?
BioA inh: inactive; GDH-TPI inh: inactive; FadD28 binding: inactive; Mtb FBA inh: inactive; SARS 3CLpro inh: inactive

How did O=C(NCC1CCCCC1)[C@@H]1[C@@H](CO)[C@@H]2Cn3c(cccc3=O)[C@H]1N2C(=O)c1cccnc1 do in these assays?
BioA inh: inactive

What do the screens show for `CCOC(=O)/C(C#N)=N/Nc1ccc(S(=O)(=O)Nc2cc(OC)nc(OC)n2)cc1`?
BioA inh: inactive; GDH-TPI inh: 37.9; FadD28 binding: inactive; Mtb FBA inh: inactive

What do the screens show for `COc1cc(-c2cc(-c3ccc(N)cc3)[nH]c(=O)c2C#N)cc(OC)c1OC`?
BioA inh: inactive; GDH-TPI inh: inactive; FadD28 binding: inactive; Mtb FBA inh: inactive; SARS 3CLpro inh: inactive

How did CCOc1cc2c(cc1/C=C/C(=O)O)OC(C)C2 (stereo not given) do in these assays?
GDH-TPI inh: inactive; FadD28 binding: inactive; Mtb FBA inh: 148; SARS 3CLpro inh: inactive

What do the screens show for `CCCCNC(=S)N/N=C/c1ccc(C)s1`?
BioA inh: inactive; GDH-TPI inh: 63; FadD28 binding: inactive; Mtb FBA inh: inactive; SARS 3CLpro inh: inactive

How did COc1ccccc1-n1c(=S)sc2c(=O)n(Cc3ccco3)c(SC)nc21 do in these assays?
BioA inh: inactive; GDH-TPI inh: 40; FadD28 binding: inactive; Mtb FBA inh: inactive; SARS 3CLpro inh: inactive

Results for COc1cccc(Nc2ncc(C(=O)O)c3ccccc23)c1 ?
BioA inh: inactive; GDH-TPI inh: 36; FadD28 binding: inactive; Mtb FBA inh: inactive; SARS 3CLpro inh: inactive

What do the screens show for `O=C(NCc1ccccc1)C(=O)NCC1OCCN1S(=O)(=O)c1ccc2c(c1)OCCO2` (stereo not given)?
BioA inh: inactive; GDH-TPI inh: inactive; FadD28 binding: inactive; Mtb FBA inh: inactive; SARS 3CLpro inh: inactive

Results for Oc1ccccc1C=Nc1ccccc1-c1nc2ccccc2[nH]1 ?
BioA inh: inactive; GDH-TPI inh: inactive; FadD28 binding: inactive; Mtb FBA inh: 128; SARS 3CLpro inh: inactive

How did CCc1cccc2c(C(=O)COC(=O)[C@@H]3CC(O)CN3S(=O)(=O)c3ccccc3[N+](=O)[O-])c[nH]c12 (stereo not given in full) do in these assays?
BioA inh: inactive; GDH-TPI inh: inactive; FadD28 binding: 11; Mtb FBA inh: inactive

Results for CC(=O)Nc1cccc(-c2ccnc3c2CC(C(=O)Nc2ccc4c(c2)OCO4)O3)c1 (stereo not given) ?
BioA inh: inactive; GDH-TPI inh: inactive; FadD28 binding: inactive; Mtb FBA inh: inactive
